# Measured values: PMC7862700, “An all-to-all approach to the identification of sequence-specific readers for epigenetic DNA modifications on cytosine”
# Assays:
# Experiment in all cases: DAPPL (digital affinity profiling via proximity ligation, sequencing); 10 mM Tris-HCl pH 7.5, 50 mM NaCl, 1 mM DTT, 4% glycerol, room temperature, 30 min; GST-TFs on glutathione beads, 16-mer random dsDNA library, 0.1% formaldehyde crosslink after washing; high values mean tight binding
# Conditions in all cases: protein: recombinant; tags: N-terminal GST; dsDNA, one strand shown
# FEV = biological target: T1, FEV (Homo sapiens, UniProt Q99581 1-238)
# T1 sequence: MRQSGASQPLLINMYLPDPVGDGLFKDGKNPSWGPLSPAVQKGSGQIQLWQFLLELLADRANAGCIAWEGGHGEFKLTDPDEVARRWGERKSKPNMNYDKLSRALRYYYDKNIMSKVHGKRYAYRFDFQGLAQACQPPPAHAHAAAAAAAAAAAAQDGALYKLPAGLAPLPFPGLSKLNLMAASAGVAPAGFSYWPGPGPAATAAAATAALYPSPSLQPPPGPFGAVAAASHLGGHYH
# How it was run: (§1)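 In yeast, human transcription factors were expressed with a GST fusion, then pulled down on glutathione beads and given DNA barcodes. Pooled with a tag-only sample, they were exposed to 200 nmole of a 16-mer random double-stranded DNA library (Tris/NaCl/DTT/glycerol buffer, room temperature, 30 min), washed, crosslinked with 0.1% formaldehyde, proximity-ligated using BsaI/T4 ligase for 1 h at 37 °C, PCR-amplified and read on an Illumina NextSeq500. Each hexamer's frequency of reads for a factor, divided by the matching frequency for the tag-only sample, gives the binding signal.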
# ETV5 = ETV5 (Homo sapiens, UniProt P41161 1-510)
# Sequence of ETV5 (P41161 whole entry): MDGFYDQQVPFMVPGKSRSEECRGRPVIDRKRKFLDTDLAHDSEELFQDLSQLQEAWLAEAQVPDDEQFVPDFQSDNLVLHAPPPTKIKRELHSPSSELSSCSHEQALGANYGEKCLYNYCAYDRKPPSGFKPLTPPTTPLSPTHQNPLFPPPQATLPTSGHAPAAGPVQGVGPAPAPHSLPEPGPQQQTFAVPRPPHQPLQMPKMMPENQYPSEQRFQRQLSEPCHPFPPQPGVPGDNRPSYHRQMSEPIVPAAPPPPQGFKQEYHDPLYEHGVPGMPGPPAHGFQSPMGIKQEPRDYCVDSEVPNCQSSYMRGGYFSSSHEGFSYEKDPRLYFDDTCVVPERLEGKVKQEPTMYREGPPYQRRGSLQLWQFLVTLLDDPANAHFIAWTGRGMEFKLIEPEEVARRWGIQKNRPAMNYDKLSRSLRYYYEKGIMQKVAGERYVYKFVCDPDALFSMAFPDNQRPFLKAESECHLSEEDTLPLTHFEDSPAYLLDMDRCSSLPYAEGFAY
# How it was run: as §1
# SPIC = biological target: T2, SPIC (Homo sapiens, UniProt Q8N5J4 1-248)
# T2 sequence: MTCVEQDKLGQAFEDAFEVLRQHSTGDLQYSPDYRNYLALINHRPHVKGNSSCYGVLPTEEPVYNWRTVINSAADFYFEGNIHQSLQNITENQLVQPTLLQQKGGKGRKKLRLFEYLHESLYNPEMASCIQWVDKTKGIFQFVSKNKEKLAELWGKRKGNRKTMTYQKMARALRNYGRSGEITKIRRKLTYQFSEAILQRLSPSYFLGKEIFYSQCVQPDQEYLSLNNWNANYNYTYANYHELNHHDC
# How it was run: as §1
# ELF4 = ELF4 (Homo sapiens, UniProt Q99607 1-663)
# Sequence of ELF4 (Q99607 whole entry): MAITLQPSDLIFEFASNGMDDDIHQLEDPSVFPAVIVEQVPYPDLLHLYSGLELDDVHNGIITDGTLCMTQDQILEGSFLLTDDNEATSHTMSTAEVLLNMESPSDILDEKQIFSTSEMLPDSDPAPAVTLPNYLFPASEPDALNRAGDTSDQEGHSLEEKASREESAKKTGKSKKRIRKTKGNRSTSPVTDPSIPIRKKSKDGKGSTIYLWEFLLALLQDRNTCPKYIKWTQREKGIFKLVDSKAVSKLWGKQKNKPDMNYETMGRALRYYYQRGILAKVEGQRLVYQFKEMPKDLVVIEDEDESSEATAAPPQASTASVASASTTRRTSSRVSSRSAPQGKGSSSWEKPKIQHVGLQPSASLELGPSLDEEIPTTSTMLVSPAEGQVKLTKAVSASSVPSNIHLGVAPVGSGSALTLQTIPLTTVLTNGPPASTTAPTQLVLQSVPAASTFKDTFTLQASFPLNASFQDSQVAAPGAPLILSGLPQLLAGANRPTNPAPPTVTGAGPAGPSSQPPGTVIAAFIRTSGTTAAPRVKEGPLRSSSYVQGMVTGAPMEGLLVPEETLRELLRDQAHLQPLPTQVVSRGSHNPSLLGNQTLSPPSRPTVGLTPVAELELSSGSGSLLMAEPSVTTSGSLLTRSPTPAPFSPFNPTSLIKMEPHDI
# How it was run: as §1
# ELK4 = biological target: T3, ELK4 (Homo sapiens, UniProt P28324-2 1-405)
# T3 sequence: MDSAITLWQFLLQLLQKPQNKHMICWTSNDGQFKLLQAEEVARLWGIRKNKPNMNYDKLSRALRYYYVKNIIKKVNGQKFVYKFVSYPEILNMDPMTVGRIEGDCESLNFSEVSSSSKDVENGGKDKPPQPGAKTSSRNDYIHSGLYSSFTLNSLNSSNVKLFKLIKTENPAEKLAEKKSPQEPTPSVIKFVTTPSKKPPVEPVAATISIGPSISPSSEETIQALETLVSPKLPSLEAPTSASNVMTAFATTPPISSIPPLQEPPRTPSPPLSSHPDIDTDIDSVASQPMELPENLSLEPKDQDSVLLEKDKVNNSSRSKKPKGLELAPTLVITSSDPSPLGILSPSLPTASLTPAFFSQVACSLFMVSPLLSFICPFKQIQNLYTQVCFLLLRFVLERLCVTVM
# How it was run: as §1
# ETV2 = biological target: T4, ETV2 (Homo sapiens, UniProt O00321 1-342)
# T4 sequence: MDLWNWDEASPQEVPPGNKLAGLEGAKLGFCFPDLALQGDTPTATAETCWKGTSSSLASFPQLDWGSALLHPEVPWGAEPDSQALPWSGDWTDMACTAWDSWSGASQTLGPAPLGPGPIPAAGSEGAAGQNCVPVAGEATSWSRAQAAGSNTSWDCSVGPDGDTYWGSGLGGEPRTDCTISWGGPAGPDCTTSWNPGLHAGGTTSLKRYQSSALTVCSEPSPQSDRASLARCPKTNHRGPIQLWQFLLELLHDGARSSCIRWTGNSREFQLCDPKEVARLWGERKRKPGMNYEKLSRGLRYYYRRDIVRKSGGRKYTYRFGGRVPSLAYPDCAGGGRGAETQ
# How it was run: as §1
# ETV1 = ETV1 (Homo sapiens, UniProt P50549 1-477)
# Sequence of ETV1 (P50549 whole entry): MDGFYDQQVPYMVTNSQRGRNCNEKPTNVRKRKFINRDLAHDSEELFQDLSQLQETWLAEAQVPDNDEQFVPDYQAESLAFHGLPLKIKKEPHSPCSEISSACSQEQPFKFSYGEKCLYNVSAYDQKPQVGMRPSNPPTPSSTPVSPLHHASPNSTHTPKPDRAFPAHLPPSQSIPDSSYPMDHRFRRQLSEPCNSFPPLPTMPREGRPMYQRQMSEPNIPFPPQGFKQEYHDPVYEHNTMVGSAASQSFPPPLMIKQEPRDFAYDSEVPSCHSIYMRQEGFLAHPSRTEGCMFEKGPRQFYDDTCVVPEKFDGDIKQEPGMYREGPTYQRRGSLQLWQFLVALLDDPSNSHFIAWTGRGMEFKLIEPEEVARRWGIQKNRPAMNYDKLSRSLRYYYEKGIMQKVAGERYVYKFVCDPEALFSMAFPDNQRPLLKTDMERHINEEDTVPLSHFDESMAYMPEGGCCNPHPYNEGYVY
# How it was run: as §1
# ERF = biological target: T5, ERF (Homo sapiens, UniProt P50548 1-548)
# T5 sequence: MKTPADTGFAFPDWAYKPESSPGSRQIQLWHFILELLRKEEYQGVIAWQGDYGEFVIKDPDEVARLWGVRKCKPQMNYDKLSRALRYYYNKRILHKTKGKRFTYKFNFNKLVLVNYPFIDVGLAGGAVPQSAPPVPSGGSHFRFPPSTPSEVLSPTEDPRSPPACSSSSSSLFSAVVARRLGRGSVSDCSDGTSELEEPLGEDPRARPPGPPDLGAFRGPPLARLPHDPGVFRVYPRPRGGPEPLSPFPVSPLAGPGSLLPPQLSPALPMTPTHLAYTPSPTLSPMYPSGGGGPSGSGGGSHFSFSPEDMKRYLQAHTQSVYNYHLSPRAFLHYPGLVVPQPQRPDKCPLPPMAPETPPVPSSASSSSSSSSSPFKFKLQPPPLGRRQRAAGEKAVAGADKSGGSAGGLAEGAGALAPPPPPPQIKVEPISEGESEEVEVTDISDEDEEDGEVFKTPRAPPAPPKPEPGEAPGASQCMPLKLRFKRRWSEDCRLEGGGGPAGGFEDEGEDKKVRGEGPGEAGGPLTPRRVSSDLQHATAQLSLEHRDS
# How it was run: as §1
# ETV3L = biological target: T6, ETV3L (Homo sapiens, UniProt Q6ZN32 1-361)
# T6 sequence: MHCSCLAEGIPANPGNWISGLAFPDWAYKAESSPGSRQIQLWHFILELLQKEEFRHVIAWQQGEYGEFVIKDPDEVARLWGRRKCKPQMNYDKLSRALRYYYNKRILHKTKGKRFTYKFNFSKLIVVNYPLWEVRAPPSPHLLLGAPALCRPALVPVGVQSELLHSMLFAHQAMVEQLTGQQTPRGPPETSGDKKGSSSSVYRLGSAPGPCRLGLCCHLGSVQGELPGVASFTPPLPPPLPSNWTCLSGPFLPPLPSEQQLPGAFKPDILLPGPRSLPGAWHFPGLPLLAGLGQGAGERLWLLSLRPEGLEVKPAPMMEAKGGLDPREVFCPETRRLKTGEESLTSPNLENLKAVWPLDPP
# How it was run: as §1
# ETS2 = biological target: T7, ETS2 (Homo sapiens, UniProt P15036 1-469)
# T7 sequence: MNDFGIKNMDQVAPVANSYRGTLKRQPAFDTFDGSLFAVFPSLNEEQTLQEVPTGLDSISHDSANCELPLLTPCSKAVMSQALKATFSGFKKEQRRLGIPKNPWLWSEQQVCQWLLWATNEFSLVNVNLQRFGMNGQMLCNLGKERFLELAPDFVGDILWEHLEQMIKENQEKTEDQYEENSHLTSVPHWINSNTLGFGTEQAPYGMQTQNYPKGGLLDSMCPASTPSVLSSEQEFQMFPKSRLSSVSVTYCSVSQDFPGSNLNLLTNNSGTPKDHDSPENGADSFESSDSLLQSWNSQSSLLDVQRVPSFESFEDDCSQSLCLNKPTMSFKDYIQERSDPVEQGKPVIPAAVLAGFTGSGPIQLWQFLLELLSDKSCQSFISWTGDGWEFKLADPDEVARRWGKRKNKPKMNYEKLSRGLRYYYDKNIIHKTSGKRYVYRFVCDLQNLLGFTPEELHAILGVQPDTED
# How it was run: as §1
# SPDEF = biological target: T8, SPDEF (Homo sapiens, UniProt O95238 1-335)
# T8 sequence: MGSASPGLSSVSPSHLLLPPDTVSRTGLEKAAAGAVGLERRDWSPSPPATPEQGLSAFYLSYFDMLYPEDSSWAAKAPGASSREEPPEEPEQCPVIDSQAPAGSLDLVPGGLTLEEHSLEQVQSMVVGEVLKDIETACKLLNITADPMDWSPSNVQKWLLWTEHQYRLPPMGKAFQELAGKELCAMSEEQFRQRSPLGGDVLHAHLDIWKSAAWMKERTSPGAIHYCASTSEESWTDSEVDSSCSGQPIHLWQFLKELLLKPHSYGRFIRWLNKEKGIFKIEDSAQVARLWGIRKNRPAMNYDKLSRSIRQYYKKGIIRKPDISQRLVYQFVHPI
# How it was run: as §1
# ETV7 = biological target: T9, ETV7 (Homo sapiens, UniProt Q9Y603 1-341)
# T9 sequence: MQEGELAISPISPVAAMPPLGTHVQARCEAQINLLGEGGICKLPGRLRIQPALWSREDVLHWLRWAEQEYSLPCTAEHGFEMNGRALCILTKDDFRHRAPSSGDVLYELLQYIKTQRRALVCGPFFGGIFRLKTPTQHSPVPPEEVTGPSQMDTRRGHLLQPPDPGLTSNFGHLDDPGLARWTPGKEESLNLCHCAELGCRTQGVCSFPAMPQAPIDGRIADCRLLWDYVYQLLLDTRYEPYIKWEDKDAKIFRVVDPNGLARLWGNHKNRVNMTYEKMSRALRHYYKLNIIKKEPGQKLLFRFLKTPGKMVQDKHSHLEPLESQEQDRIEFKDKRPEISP
# How it was run: as §1
# ELF5 = biological target: T10, ELF5 (Homo sapiens, UniProt Q9UKW6-2 1-255)
# T10 sequence: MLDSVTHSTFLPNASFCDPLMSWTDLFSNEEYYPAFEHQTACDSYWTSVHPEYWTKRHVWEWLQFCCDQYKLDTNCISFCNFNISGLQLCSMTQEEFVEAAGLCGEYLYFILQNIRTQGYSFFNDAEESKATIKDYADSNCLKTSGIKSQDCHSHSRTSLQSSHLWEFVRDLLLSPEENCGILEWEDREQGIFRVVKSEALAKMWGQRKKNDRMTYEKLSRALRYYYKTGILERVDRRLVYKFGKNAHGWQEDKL
# How it was run: as §1
# ETV3 = biological target: T11, ETV3 (Homo sapiens, UniProt P41162-2 1-143)
# T11 sequence: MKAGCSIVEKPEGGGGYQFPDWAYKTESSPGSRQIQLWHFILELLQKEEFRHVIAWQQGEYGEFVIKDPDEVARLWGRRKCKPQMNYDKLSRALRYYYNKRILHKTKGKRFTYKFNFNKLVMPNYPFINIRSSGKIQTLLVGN
# How it was run: as §1
# ETV6 = ETV6 (Homo sapiens, UniProt P41212 1-452)
# Sequence of ETV6 (P41212 whole entry): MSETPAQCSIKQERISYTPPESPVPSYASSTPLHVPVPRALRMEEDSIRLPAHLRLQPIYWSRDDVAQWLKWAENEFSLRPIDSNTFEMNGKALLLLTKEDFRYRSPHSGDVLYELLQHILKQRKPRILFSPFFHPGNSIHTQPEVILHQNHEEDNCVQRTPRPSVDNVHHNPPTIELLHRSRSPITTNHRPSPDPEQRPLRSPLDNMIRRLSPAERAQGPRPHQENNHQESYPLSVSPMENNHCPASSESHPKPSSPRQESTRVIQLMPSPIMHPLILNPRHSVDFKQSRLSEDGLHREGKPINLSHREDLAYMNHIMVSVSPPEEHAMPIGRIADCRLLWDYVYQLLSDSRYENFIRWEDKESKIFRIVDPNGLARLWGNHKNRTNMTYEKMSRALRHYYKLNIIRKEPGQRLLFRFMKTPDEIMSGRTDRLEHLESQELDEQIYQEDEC
# How it was run: as §1
# ELF3 = biological target: T12, ELF3 (Homo sapiens, UniProt P78545 1-371)
# T12 sequence: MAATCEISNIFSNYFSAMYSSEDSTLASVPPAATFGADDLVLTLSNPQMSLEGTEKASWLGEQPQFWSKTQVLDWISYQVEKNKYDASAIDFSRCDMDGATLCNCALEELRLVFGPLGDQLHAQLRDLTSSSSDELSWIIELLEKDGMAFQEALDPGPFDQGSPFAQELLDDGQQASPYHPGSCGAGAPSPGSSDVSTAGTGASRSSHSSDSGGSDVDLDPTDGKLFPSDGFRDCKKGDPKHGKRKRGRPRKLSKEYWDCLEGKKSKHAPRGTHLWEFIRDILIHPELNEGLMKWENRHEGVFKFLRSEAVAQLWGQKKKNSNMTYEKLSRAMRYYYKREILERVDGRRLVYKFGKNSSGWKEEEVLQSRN
# How it was run: as §1
Sequence,binding signal (FEV),binding signal (ETV5),binding signal (SPIC),binding signal (ELF4),binding signal (ELK4),binding signal (ETV2),binding signal (ETV1),binding signal (ERF),binding signal (ETV3L),binding signal (ETS2),binding signal (SPDEF),binding signal (ETV7),binding signal (ELF5),binding signal (ETV3),binding signal (ETV6),binding signal (ELF3)
ACGGCC,"1.06 fold enrichment (6-mer frequency, TF over GST control)","1.14 fold enrichment (6-mer frequency, TF over GST control)","1.03 fold enrichment (6-mer frequency, TF over GST control)","1.15 fold enrichment (6-mer frequency, TF over GST control)","1.06 fold enrichment (6-mer frequency, TF over GST control)","1.01 fold enrichment (6-mer frequency, TF over GST control)","1.05 fold enrichment (6-mer frequency, TF over GST control)","1.02 fold enrichment (6-mer frequency, TF over GST control)","1.13 fold enrichment (6-mer frequency, TF over GST control)","1.1 fold enrichment (6-mer frequency, TF over GST control)","1.17 fold enrichment (6-mer frequency, TF over GST control)","1.13 fold enrichment (6-mer frequency, TF over GST control)","1.02 fold enrichment (6-mer frequency, TF over GST control)","1.13 fold enrichment (6-mer frequency, TF over GST control)","1.08 fold enrichment (6-mer frequency, TF over GST control)",–
CGCTGC,"1.14 fold enrichment (6-mer frequency, TF over GST control)","1.18 fold enrichment (6-mer frequency, TF over GST control)","1.21 fold enrichment (6-mer frequency, TF over GST control)","1.1 fold enrichment (6-mer frequency, TF over GST control)","1.2 fold enrichment (6-mer frequency, TF over GST control)",–,"1.21 fold enrichment (6-mer frequency, TF over GST control)","1.28 fold enrichment (6-mer frequency, TF over GST control)","1.17 fold enrichment (6-mer frequency, TF over GST control)","1.28 fold enrichment (6-mer frequency, TF over GST control)","1.15 fold enrichment (6-mer frequency, TF over GST control)","1.03 fold enrichment (6-mer frequency, TF over GST control)","1.07 fold enrichment (6-mer frequency, TF over GST control)","1.13 fold enrichment (6-mer frequency, TF over GST control)","1.18 fold enrichment (6-mer frequency, TF over GST control)","1.03 fold enrichment (6-mer frequency, TF over GST control)"
